Bioassay records: PubChem, National Center for Advancing Translational Sciences (NCATS)
IL2 activator: qHTS of IL-2 Activators | IL-2 activation reporter assay, cell-based qHTS; stimulated with anti-CD3/CD4/CD28 beads; in transgenic mouse T cells | activation, % (series mostly up to about 46 µM) | 0.065% of 360,000 active | AID 652025, 2013; in the data active = activation above about 50%; inconclusive = mostly about 30% to 49%; note: 0% is about no effect
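Readout is EGFP and DsRed signal by fluorescent plate cytometry after 18 h at 37 degrees C. Transgenic mouse T cells (750/well) received compound for 60 min before bead stimulation (anti-CD3, anti-CD4, anti-CD28); memory T cells served as non-tolerant control.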
Nrf2 inh: Nrf2 qHTS screen for inhibitors; A549 ARE-Fluc reporter, luciferase luminescence, 18-24 h; Potency, µM (top dose mostly 46 µM), without a hit: at the highest dose activity change, negative = inhibition, hits mostly inhibitors; 2.1% of 360,000 active; note: potency is the fitted concentration of half-maximal effect; % is set by controls: 0 for no effect and ±100 for the full control effect; nearly all actives have a fitted effect of over 60% in size
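A549 ARE_Fluc cells, 5000/well, 5% FBS OPTI-MEM; compounds in dose-response, 18-24 h at 37 °C/5% CO2; CellTiter-Fluor viability read (Ex 405/Em 525), then BugLite luciferase luminescence = Nrf2 activity.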
A549 viability: Nrf2 qHTS screen for inhibitors: counterscreen for cytotoxicity. 0.16% of 390,000 active. AID 504648, 2011. A549 ARE-Fluc cells, CellTiter-Fluor viability, 18-24 h. Potency, µM (highest dose often 46 µM), for inactives: top-dose activity change, negative = cytotoxicity, actives largely listed as inhibitors; note: potency is the fitted concentration of half-maximal effect; % is set by controls: 0 for no effect and ±100 for the full control effect
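A549 ARE_Fluc cells in 5% FBS OPTI-MEM were exposed to compounds in concentration-response for 18-24 h at 37 deg C. Viability was read by CellTiter-Fluor fluorescence (Ex 405/Em 525) after 30 min, before the luciferase read.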
Nrf2 activator: qHTS of Nrf2 Activators | 0.31% of 410,000 active | AREc32 ARE-luciferase reporter (MCF7-derived line), luminescence, 24 h | Potency, µM (titrated, usually from 46.1 µM), for the others: at the top dose activation, hits mostly activators; note: potency is the fitted concentration of half-maximal effect; % of control where 0% means no effect; nearly all actives have a fitted effect of over 65% in size
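Nrf2 activation is followed as ARE-luciferase induction in the AREc32 line after one day of compound treatment; luminescence is read with Steady-Glo.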
Numbers without * were called inactive; ? = inconclusive; nt = not tested or not shown; [ ] = remark or other dose. Most compounds without a hit are left out; they make up all but 2.3% or so of the library. Unless noted, calls come from the whole dose curve; as a rule, active = well fitted curve in the direction sought with a large enough effect; inconclusive = small, poorly fitted or top-dose-only effect, or another doubt; inactive = no such curve, though single readings can be large; an effect the other way counts as inactive or inconclusive.

SMILES	IL2 activator	Nrf2 inh	A549 viability	Nrf2 activator
COc1ccc(NC(=O)C(=O)NCCc2csc3nc(-c4ccccc4F)nn23)cc1OC	nt	nt	1%	6%
CC(C)(C)OC(=O)NCc1ccc(CNC(=O)c2nc[nH]c2C(=O)N2CCN(C(=O)OC(C)(C)C)CC2)cc1	0	26µM*	-21%	0%
O=C(c1cc2c(s1)-c1ccccc1S(=O)(=O)C2)N1CCN(Cc2ccccc2)CC1	-5	18µM*	-15%	3%
CCCN1C(C(=O)c2ccccc2)=C(OC(=O)C(C)(C)C)c2ccccc2S1(=O)=O	nt	?	?	-3%
CCc1ccccc1NC(=O)[C@@H](c1ccccc1)N1Cc2ccccc2C1=O	nt	4%	-2%	0%
Cc1cccc(NC(=S)NC(=O)c2ccco2)c1C	0	8%	2%	9%
COc1ccccc1C(=O)N1CCC(c2noc(-c3ccc(S(=O)(=O)N4CCCC4)cc3)n2)CC1	nt	?	-16%	0%
O=C(Nc1ccc(Cl)c(Cl)c1)c1cccc(S(=O)(=O)NCc2cccnc2)c1	-5	15µM*	-23%	5%
CC(C)(C)c1ccc(NC(=O)CSc2nnc3scc(-c4ccccc4)n23)cc1	nt	16µM*	-1%	1%
COc1ccc(-c2nc3ccc(NS(=O)(=O)c4ccc(C)cc4)cc3o2)cc1	nt	-19%	0%	-1%
CC1(C)CC[C@]2(C(=O)O[C@@H]3O[C@H](CO)[C@@H](O)[C@H](O)[C@H]3O)CC[C@]3(C)C(=CCC4[C@@]5(C)CC[C@H](O[C@@H]6O[C@H](C(=O)O)[C@@H](O[C@H]7OC[C@@H](O)[C@@H](O)[C@@H]7O)[C@H](O)[C@H]6O)C(C)(C)C5CC[C@]43C)[C@@H]2C1 (some centres not stated)	1	14%	-2%	0%
Cc1sc2ncnc(SCC(=O)c3cccs3)c2c1C	-3	?	-15%	14µM*
Cc1ncc(CO)c(/C=N/NC(=O)c2cc3c(s2)CCCC3)c1O	0	23µM*	-8%	-1%
Cc1ccccc1NC(=O)Cn1cc(C(=O)c2ccco2)c2ccccc21	nt	-26%	-11%	1%
Nc1ccc2c(c1)Cc1c(F)cccc1-2	0	?	1%	10µM*
Nc1c(C(=O)Nc2ccc(Cl)cc2F)sc2nc(-c3cccs3)ccc12	nt	-8%	?	5%
CCOc1ccc(CN(C)C(=O)CNC(=O)c2ccccc2)cc1	0	-26%	1%	2%
O=C(/C=C/c1ccccc1[N+](=O)[O-])c1ccccc1Br	-1	16µM*	?	-4%
CCn1c(COc2ccc(Cl)cc2)nnc1SC1CCc2ccccc2C1=O (configuration not stated)	-2	26µM*	0%	3%
CC(C)NS(=O)(=O)c1ccc(OCC(=O)N2CCCC2)cc1	-1	-3%	3%	-1%
O=C(CCl)Nc1cccc2ncccc12	0	16µM*	23µM*	?
CC(=O)N1CCc2cc(S(=O)(=O)NC3CCCc4ccccc43)ccc21 (configuration not stated)	-4	6.3µM*	-8%	3%
CCN(CC(=O)Nc1cccc(OC)c1)c1ncnc2sc(C)c(C)c12	0	21µM*	-6%	3%
CC(=C/C(=O)O)/C=C/c1ccco1	1	4%	0%	?
CC(/C=C/c1ccc(N(C)C)cc1)=N/N=C1/NC(=O)CC(C(=O)Nc2ccc(Cl)cc2)S1 (configuration not stated)	0	?	18µM*	13%
SMILES	IL2 activator	Nrf2 inh	A549 viability	Nrf2 activator
O=C(NC(=S)Nc1cc(Cl)ccc1Cl)c1ccco1	-2	nt	nt	11µM*
CC(C)(C)OC(=O)N(Cc1ccccc1)Cc1cccc(OCc2cccc(NC(=O)C3CC3)c2)c1	0	26µM*	-6%	6%
CCN(CC)CCNC(=O)c1ccc(NC(=O)c2ccc3c(c2)CCC3)cc1	2	-1%	-28%	4%
Cc1cc2c(cc(C(=O)OC(C(=O)NCC3CCCO3)C(C)C)n2C)o1 (configuration not stated)	-2	?	-11%	-1%
Cc1ccc(-n2nnnc2CNC(=O)c2ccccc2F)cc1C	nt	nt	7%	0%
Cc1ccc(C)c(NS(=O)(=O)c2cc(C(=O)NCCC3=CCCCC3)ccc2C)c1	-3	21µM*	?	0%
Cc1cccnc1NC(=S)NC(=O)c1cccs1	0	?	-3%	10µM*
CSc1ccccc1NC(=O)CSc1nnnn1-c1ccccc1SC	1	6%	2%	0%
COc1ccc(O)c(-c2nc3ccccc3c(=O)n2Cc2ccccc2)c1	nt	15%	-8%	nt
COc1ccc(-c2nc3ccccn3c2Nc2ccccc2C)cc1	nt	?	-1%	nt
COc1ccc(C2c3c(-c4ccccc4)n[nH]c3C(=O)N2c2ccc(C(=O)O)cc2)c(OC)c1 (configuration not stated)	nt	1%	-5%	-2%
CCOc1ccc2nc(N3CCN(C(=O)c4ccc5c(c4)CCCC5)CC3)sc2c1	nt	nt	-3%	-1%
COCCCn1c(=O)c2sccc2n(Cc2cccc(C)c2)c1=O	0	-18%	-1%	0%
Cc1nc2c(=O)n(C)c(=O)n(C)c2nc1Cl	-5	18µM*	?	?
Cc1ccc[n+](C(C)C(=O)c2ccc(-c3ccccc3)cc2)c1 (configuration not stated)	-1	-20%	0%	0%
CCCCn1c(SCc2nnc(-c3ccccc3)o2)nc2c1c(=O)n(C)c(=O)n2C	-3	10µM*	-14%	2%
O=C(OCC#CCSc1nnc(-c2cccc3ccccc23)o1)c1ccsc1	nt	?	-4%	nt
CCCCCn1c(=O)[nH]c2cc(C(=O)N3CCN(Cc4ccc5c(c4)OCO5)CC3)ccc2c1=O	-1	0.82µM*	?	1%
O=C(/C=C/c1cccc(O)c1)c1ccc(N2CCOCC2)cc1	-1	-2%	9%	14µM*
O=C(CCc1nc2ccccc2s1)N1CCN(c2ccccc2)CC1	-2	?	0%	1%
O=C(Nc1nnc(-c2ccccc2F)s1)Nc1ccccc1F	-2	10%	9%	8.9µM*
O=C(NCCc1ccccc1)c1ccc(Cn2c(SCc3ccccc3F)nc3cccnc32)cc1	nt	?	?	1%
COc1cnc(-c2ccccn2)nc1N(C)C	-2	8.2µM*	?	0%[9.22 µM]
O=C(C[n+]1ccc2ccccc2c1)c1ccccc1	0	1%	-2%	9%
CN(C)c1ccc(/C=C(/C#N)C(=O)NCc2ccccc2)o1	83*	?	-11%	1%
Cc1cccc(-n2ncc(C(=O)NCc3ccc4c(c3)OCO4)c2C2CCN(C(=O)OC(C)(C)C)CC2)c1	nt	16µM*	-16%	0%
c1nc(NCc2ccc3c(c2)OCO3)c2[nH]cnc2n1	nt	-2%	17%	nt
